Inconclusive results are not listed. Calls of active or inactive are those of the source. The call rests on the fitted dose curve; in most records, active means well fitted curve in the direction sought with a large enough effect; inconclusive means small, poorly fitted or top-dose-only effect, or another doubt; inactive means no such curve, though single readings can be large; an effect the other way counts as inactive or inconclusive.
Tests used:
[1] = P-glycoprotein substrates identified in KB-8-5-11 adenocarcinoma cell line, qHTS therapeutic library screen (AID 1346987); further: nearly all actives have a fitted effect of over 65% in size
Outline: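 Human cervical adenocarcinoma KB-8-5-11 cells, selected in colchicine to over-express P-gp and assayed without it, were exposed for 72 h to titrated compounds. An ATP-based luminescent viability signal gave AC50.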

[2] = NS1 protein of Zika virus - qHTS assay to identify small molecule inhibitors in human HEK 293 cells (AID 1347053); further: nearly all actives have a fitted effect of over 55% in size
Outline: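 TR-FRET signal from two anti-ZIKV NS1 antibodies quantified NS1 in HEK 293 cells 24 h after MR766 infection at MOI = 0.5; compounds were added 1 h before virus. Uninfected cells and infected cells defined the NS1 normalization range.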

[3] = qHTS of pediatric cancer cell lines to identify multiple opportunities for drug repurposing: Primary screen for TC32 cells (AID 1347089); further: nearly all actives have a fitted effect of over 60% in size
Outline: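 qHTS, TC32, 48 h drug treatment, CellTiter-Glo luminescence as a proxy for metabolically active cells; primary top concentration 46 µM (MIPE 11-pt, NPC 8-pt); confirmatory 11-pt.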

[4] = qHTS of pediatric cancer cell lines to identify multiple opportunities for drug repurposing: Primary screen for DAOY cells (AID 1347090); further: nearly all actives have a fitted effect of over 55% in size
Outline: (§1)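 Viability measured as metabolically active cells via CellTiter-Glo luminescence following 48 hours of compound exposure, 11-point dilutions in confirmatory testing. 500-1,000 cells/well plated 5 hours before dosing; controls were DMSO and 2.3 µM bortezomib.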

[5] = qHTS of pediatric cancer cell lines to identify multiple opportunities for drug repurposing: Primary screen for SJ-GBM2 cells (AID 1347091)
Outline: as §1

Measured: Potency
Potency means the concentration at half of the fitted maximal effect.

Cc1ccc(O)c(C(CCN(C(C)C)C(C)C)c2ccccc2)c1 (configuration not stated)
inactive: all assays above

C=C1CCC2[C@](C)(CO)C(O)CC[C@]2(C)C1CC=C1C(=O)OCC1O (some centres not stated)
inactive: all assays above

C[C@@]12C(=O)OC(=O)[C@@]1(C)C1CCC2O1
active: [1] 5260 nM | [2] 3720 nM | [3] 13100 nM | [4] 2960 nM | [5] 2090 nM

CCN(C(=O)c1c(O)c2c(Cl)cccc2n(C)c1=O)c1ccccc1
inactive: all assays above

Cc1cc(C(=O)NOCCO)c(Nc2ccc(I)cc2F)n(C)c1=O
inactive: all assays above

CCOC(=O)C=C[C@H](C[C@@H]1CCNC1=O)NC(=O)[C@@H](CC(=O)[C@@H](NC(=O)c1cc(C)on1)C(C)C)Cc1ccc(F)cc1
inactive: all assays above

COC(=O)C=CC(=O)OC
active: [4] 1870 nM
inactive: all other assays above

O=C(NNC(=O)c1ccc(CNS(=O)(=O)c2ccc(F)c(Cl)c2)cc1)c1ccccc1
inactive: all assays above

C[C@@H](NCc1cc2ccccc2[nH]1)c1cccc2ccccc12
inactive: all assays above

CCc1c(O)cc(O)c(C(=O)c2ccc(OCCN3CCOCC3)c(OC)c2)c1CC(=O)N(CCOC)CCOC
active: [3] 2940 nM | [4] 14800 nM | [5] 1180 nM
inactive: [1] | [2]

C[C@H]1COc2c(N3CCN(C)CC3)c(F)cc3c(=O)c(C(=O)O)cn1c23
inactive: all assays above

CN(C)CC[C@H](c1ccc(Cl)cc1)c1ccccn1
active: [4] 23500 nM
inactive: all other assays above

CN[C@@H]1C[C@H]2O[C@@](C)([C@H]1OC)n1c3ccccc3c3c4c(c5c6ccccc6n2c5c31)C(=O)N[C@H]4O
active: [1] 1870 nM | [2] 418 nM | [3] 2940 nM | [4] 469 nM | [5] 118 nM

C#CCC(Cc1cnc2nc(N)nc(N)c2n1)c1ccc(C(=O)N[C@@H](CCC(=O)O)C(=O)O)cc1 (some centres not stated)
active: [1] 41.8 nM | [2] 132 nM | [3] 37 nM | [4] 118 nM | [5] 118 nM

COc1cc(OC)c(NC(=O)Nc2cc(C)on2)cc1Cl
inactive: all assays above

COc1cc(C=CC(=O)CC(=O)C=Cc2ccc(O)c(OC)c2)ccc1O
active: [1] 48100 nM | [2] 19100 nM | [3] 33900 nM | [4] 21500 nM | [5] 30300 nM

CN(N=O)C(=O)N[C@H]1C(O)OC(CO)[C@@H](O)[C@H]1O (some centres not stated)
inactive: all assays above

CC(=O)N[C@@H]1[C@H](O[C@@H]2c3ccc(c(Cl)c3)Oc3cc4cc(c3O[C@H]3O[C@H](CO)[C@@H](O)[C@H](O)[C@H]3NC(=O)CCCCCCCC(C)C)Oc3ccc(cc3Cl)C[C@H]3NC(=O)[C@H](N)c5ccc(O)c(c5)Oc5cc(O)cc(c5)[C@H](NC3=O)C(=O)N[C@H]4C(=O)N[C@H]3C(=O)N[C@@H]2C(=O)N[C@@H](C(=O)O)c2cc(O)cc(O[C@H]4O[C@H](CO)[C@@H](O)[C@H](O)[C@H]4O)c2-c2cc3ccc2O)O[C@H](CO)[C@@H](O)[C@@H]1O
not listed: [2]
inactive: all other assays above

CCN(CC)CCNC(=O)c1c(C)[nH]c(C=C2C(=O)Nc3ccc(F)cc32)c1C
active: [1] 1210 nM | [3] 12000 nM | [4] 42900 nM | [5] 34000 nM

CC(=O)O[C@@]12CO[C@H]1C[C@H](O)[C@@]1(C)C(=O)[C@H](O)C3=C(C)[C@@H](OC(=O)C(O)[C@@H](NC(=O)OC(C)(C)C)c4ccccc4)C[C@@](O)([C@@H](OC(=O)c4ccccc4)[C@@H]21)C3(C)C (some centres not stated)
active: [1] 16.6 nM | [3] 0.1 nM | [4] 1 nM | [5] 23500 nM

Reference: PubChem BioAssay (NCATS)
